Screening data (PubChem)
aSyn 5UTR inh – MLPCN primary screen, SNCA 5' untranslated region. inhibition, % (tested at 7.5 µM). alpha-synuclein 5'UTR reporter, inhibitor activity. 0.82% of 300,000 active. AID 1813; in the data active = inhibition above about 60%;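 note: H4 neuroglioblastoma cells stably carrying SNCA 5'UTR luciferase fusion; 0% = DMSO wells and 100% = positive control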
IEC-6 cytotox – counter-screen for KLF5 inhibitors: cytotoxicity in IEC-6 cells. IEC-6 cytotoxicity, luminescence viability. inhibition, % at 5 µM. 0.78% of 290,000 active; in the data active = inhibition above about 22%;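 note: 0% = plate median of test compound wells and 100% = cytotoxic reference compound wells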
BaF3 tox – counter-screen for JAK2V617F inhibitors: parental Ba/F3 viability inhibitors; CellTiter-Glo ATP luminescence; inhibition, % at 5.6 µM; 1.1% of 220,000 active;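 active = inhibition above a per-campaign cutoff, the mean inhibition of all tested compounds plus 3 SD, cut at about 27% in these data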;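 note: 0% = DMSO wells and 100% = JAK Inhibitor I control wells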
KLF5 inh – inhibitors of KLF5 expression; inhibition, % at 5 µM; DLD-1 KLF5 promoter-luciferase reporter, luminescence; 0.23% of 290,000 active; AID 1700;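 active = inhibition above a per-plate limit of that plate's mean compound inhibition plus 3 SD, cut at about 60% in these data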;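 note: 0% = DMSO wells and 100% = LY294002 at 200 µM; higher means less KLF5 promoter-driven luciferase light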
Ba/F3 V617F tox – reduce viability of Ba/F3 cells dependent on JAK2V617F; inhibition, % at 5.6 µM; Ba/F3 EpoR-JAK2V617F viability, ATP luminescence; 1.1% of 220,000 active;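 active = inhibition above the campaign mean plus 3 SD over all tested compounds, cut at about 24% in these data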;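 note: cytokine-independent growth of Ba/F3 cells driven by EpoR plus mutant JAK2; 0% = DMSO-treated cells and 100% = JAK inhibitor I control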
APP 5UTR inh – APP translation inhibition; SH-SY5Y APP 5'UTR-luciferase reporter, luminescence; inhibition, % at 2 µM; 0.82% of 190,000 active;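 active = inhibition above a set limit, derived from the sample mean plus 3 SD, cut at about 45% in these data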
Active calls of the source: *; / = no result shown; ! = not confirmed by another sample. In the library only some 2.1% were active in any assay of this set; here they are far more common.

SMILES	aSyn 5UTR inh	IEC-6 cytotox	BaF3 tox	KLF5 inh	Ba/F3 V617F tox	APP 5UTR inh
CN(C)S(=O)(=O)c1cccc(COC(=O)c2cccnc2Cl)c1	3.1	4.5	/	-14.6	/	/
Cc1ccc(C(C(=O)NCCc2ccccc2)N(C(=O)c2csnn2)C2CC2)cc1 (stereo unspecified)	0.5	-4.8	/	-24.0	/	/
COCCN=c1scc(-c2cccs2)n1/N=C/c1ccc(O)c(O)c1O	66.9*	-0.8	1.8	-34.3	0.7	11.2
COc1cc(-c2cc(C(=O)N3CCN(c4ccccn4)CC3)c3ccccc3n2)cc(OC)c1OC	-7.3	32.7*	4.3	2.2	3.4	1.9
Cn1c(O)c(C=NCC2CCNCC2)c(=O)n(C)c1=O	25.4	0.8	92.8*	-6.5	6.4	-3.8
CN(CC(=O)Nc1ccccc1Cl)C(=O)COC(=O)c1nc(Cl)c(Cl)c(Cl)c1Cl	-128.5	8.3	/	5.7	/	/
CCOc1ccccc1-n1nnnc1SCC(=O)Nc1cc(C)on1	-11.2	4.3	38.9*	2.3	-5.1	-6.3
Cc1cc(N2CCCC2=O)cc(C)c1S(=O)(=O)NCCOc1ccc(C(C)(C)C)cc1	6.1	-2.4	36.5*	-37.6	21.6	-7.8
C/C(=N\NC(=O)c1ccncc1)c1cccs1	-48.3	3.9	6.7	-12.2	1.4	4.8
Clc1ccc(-c2c[n+](Cc3cccc(Cl)c3)c3n2CCC3)cc1	-14.9	-0.3	64.5*	-19.7	77.1*	-9.6
CCn1c(CNc2ccccc2Cl)nnc1SCCN1CCCCC1	7.5	3.3	0.6	-7.8	2.8	-3.3
Cn1nc(CC(=O)N2CCN(c3ccccc3)CC2)c2ccccc2c1=O	13.3	11.3	8.0	15.7	4.0	-20.3
O=S(=O)(c1ccc(Cl)c(NC(=S)Nc2cccc(O)c2)c1)N1CCOCC1	-5.3	-2.0	2.7	-33.2	0.5	5.5
C/C(Cl)=C\C[N+](C)(C)CC(=O)OCCc1ccccc1	13.1	-6.8	-2.8	-31.7	-0.4	/
O=C(Nc1ccccc1N1CCN(C(=O)c2ccccc2)CC1)c1cc2ccccc2o1	/	-3.9	2.6	7.1	-5.4	-1.0
CC(NC(=O)Cn1ncc(Cl)c(Cl)c1=O)C12CC3CC(CC(C3)C1)C2 (stereo unspecified)	88.0*	25.4*	74.6*	-6.2	62.6*	96.2*
COc1cccc(/C=N/Nc2nc(Nc3ccc([N+](=O)[O-])cc3)nc(N3CCCC3)n2)c1O	65.0*	1.2	3.0	-6.5	-1.1	42.6
CC(=O)N1CCN(c2ccccc2NC(=O)c2ccc(C#N)cc2F)CC1	-23.3	2.2	90.1*	-2.3	1.4	2.8
CCOC(=O)c1c(C)[nH]c2cc(Br)c(O)cc12	-92.3	2.6	7.9	1.1	-1.6	54.6*
CCOC(=O)c1sc2nc(CSc3ccccc3)nc(N3CCCN(C)CC3)c2c1C	78.3*	4.0	1.6	16.9	4.7	18.4
CCOC(=O)c1c(C)[nH]c(C(=O)Nc2ccc(NC(C)=O)cc2)c1C	89.5*	3.7	8.1	-13.1	3.8	13.0
CCN1CCN(Cc2ccc(NC(=O)c3ccc(C)c(NC(=O)N4CCNC4=O)c3)cc2C(F)(F)F)CC1	66.3*!	4.5	/	-23.1	/	/
COCCN(C(=O)CSc1n[nH]c(-c2ccccc2)n1)c1c(N)n(CC(C)C)c(=O)[nH]c1=O	4.5	/	/	/	/	/
CCOc1ccc(CNC(=O)c2ccccc2NC(=O)C2=CSCCO2)cc1	32.4	4.0	/	-12.2	/	/
O=C(N/N=C/c1ccc(Br)s1)c1ccc([N+](=O)[O-])cc1	84.4*	1.0	0.1	-32.5	-3.4	36.4
SMILES	aSyn 5UTR inh	IEC-6 cytotox	BaF3 tox	KLF5 inh	Ba/F3 V617F tox	APP 5UTR inh
Cn1c(Cl)c(/C=N/OC(=O)c2ccccc2Cl)c2ccccc21	-21.4	0.1	6.8	0.5	-1.0	3.8
COc1ccc(NC(=O)c2cn(CCC#N)nc2-c2cc3ccccc3o2)cc1	-1.3	-7.6	3.1	-3.0	6.6	45.6*
O=C(NCCC1=CCCCC1)C1CCC(CNc2nc(=S)[nH]c3ccccc23)CC1 (stereo unspecified)	98.6*	-1.8	7.9	-1.7	0.6	18.3
CN(C)c1ccc(N=Nc2ccc(C(=O)O)cc2)cc1	64.0*	-12.5	/	59.5	/	/
O=C(Nc1ccc(-c2nc3cccnc3s2)cc1)C1CCCO1 (stereo unspecified)	87.3*	6.0	7.0	22.7	5.6	-76.2
C=CCn1c(C)c(/C=C/c2cc[n+](C)cc2)c2ccccc21	21.9	7.8	/	-4.7	/	/
Cc1ccccc1N1C(=O)CC2(CCCC2)CC1=O	-9.4	7.0	44.8*	-34.1	8.1	-1.9
CCOc1ccc(NC(=O)C2CC(=O)N(c3ccc4c(c3)OCCO4)C2)cc1OCC (stereo unspecified)	15.7	/	/	/	/	/
